Measured values from PubChem BioAssay (NCI).
“And” between values parts separate entries of the source, which are not always exact repeats. Equal values may be shown once. About 79,000 compounds went through this panel and 15% of them were active in at least one assay; those are over-represented in the sample as a whole. More than one record can exist for a structure, and the calls need not agree. The source made the active and inactive calls. Cut-off read from the data, not from the text of the source: active = growth inhibition above about 70%; inactive = the rest.

Experiments:
[1] = NCI Yeast Anticancer Drug Screen. Data for the rad50 strain (AID 155);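 note: 0% = growth of vehicle-only cultures of the same strain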; conditions: S. cerevisiae rad50 strain growth inhibition, stronger effect = higher value
How it was run: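 Growth of the mutant yeast was measured after compound exposure and referenced to vehicle-treated cultures.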

[2] = NCI Yeast Anticancer Drug Screen. Data for the mec2-1 strain (AID 157); conditions: S. cerevisiae mec2-1 strain, stronger effect = higher value
How it was run: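 Yeast mec2-1 mutant treated with compound. Readout: growth inhibition vs vehicle controls.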

[3] = NCI Yeast Anticancer Drug Screen. Data for the sgs1 mgt1 strain (AID 161);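 note: 0% = growth of cultures given vehicle only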; conditions: S. cerevisiae sgs1 mgt1 strain, stronger effect = higher value
How it was run: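 Inhibition of yeast growth, normalised to vehicle-treated controls, is reported for a strain bearing genetic alterations in DNA damage repair.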

[4] = NCI Yeast Anticancer Drug Screen. Data for the cln2 rad14 strain (AID 165);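 note: 0% = growth equal to vehicle treated cultures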; conditions: S. cerevisiae cln2 rad14 strain, stronger effect = higher value
How it was run: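 cln2 rad14 yeast strain; compound exposure; growth inhibition read vs vehicle controls.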

[5] = NCI Yeast Anticancer Drug Screen. Data for the bub3 strain (AID 167); conditions: S. cerevisiae bub3 mutant strain, stronger effect = higher value
How it was run: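 Whole-cell yeast assay. The mutant strain was incubated with compounds, and growth inhibition was determined by comparison with vehicle-treated cells.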

[6] = NCI Yeast Anticancer Drug Screen. Data for the mlh1 rad18 strain (AID 175); conditions: S. cerevisiae mlh1 rad18 strain growth inhibition, stronger effect = higher value
How it was run: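 Yeast w/ defined DNA-repair lesions; compound exposure; growth vs vehicle controls → % inhibition.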

[7] = at 5.0 µM (retest, dose inferred, filed as 0.5)
[8] = at 50.0 µM (retest, dose inferred, filed as 5.0)

| SMILES | growth inhibition [1, 7] | growth inhibition [1, 8] | growth inhibition ([1]; at 50.0 µM) | growth inhibition [2, 7] | growth inhibition [2, 8] | growth inhibition ([2]; at 50.0 µM) | growth inhibition [3, 7] | growth inhibition [3, 8] | growth inhibition ([3]; at 50.0 µM) | growth inhibition [4, 7] | growth inhibition [4, 8] | growth inhibition ([4]; at 50.0 µM) | growth inhibition [5, 7] | growth inhibition [5, 8] | growth inhibition ([5]; at 50.0 µM) | growth inhibition [6, 7] | growth inhibition [6, 8] | growth inhibition ([6]; at 50.0 µM) |
| --- | --- | --- | --- | --- | --- | --- | --- | --- | --- | --- | --- | --- | --- | --- | --- | --- | --- | --- |
| COc1ccc(Br)cc1/C=C/[N+](=O)[O-] | 90% (active) | 99% (active) | 99.3% (active) | 90% (active) | 99% (active) | 99.2% (active) | 91% (active) | 99% (active) | 99.4% (active) | 83% (active) | 99% (active) | 77.8% (active) | 92% (active) | 99% (active) | 96.1% (active) | 92% (active) | 99% (active) | 98.7% (active) |
| COc1cc(C=Nc2cc(Br)c(OC)c(Br)c2)ccc1N(CCCl)CCCl | 1% (inactive) | 73% (active) | 84.5% (active) | -12% (inactive) | 79% (active) | 31.4% (inactive) | -1% (inactive) | 45% (inactive) | 76.2% (active) | 1% (inactive) | 46% (inactive) | 55.7% (inactive) | -8% (inactive) | -3% (inactive) | -1.45% (inactive) | 54% (inactive) | 95% (active) | 83.2% (active) |
| COC(=O)CCCCCCCCC[CH2][Hg][Cl] | 99% (active) | 99% (active) | 95% (active) | 100% (active) | 99% (active) | 97.5% (active) | 99% (active) | 99% (active) | 98% (active) | 99% (active) | 98% (active) | 97.3% (active) | 99% (active) | 99% (active) | 98.4% (active) | 100% (active) | 99% (active) | 98.4% (active) |
| C=C(CC(=O)O)C(=O)O (tested in a mixture with another compound) | -1% (inactive) | 0% (inactive) | -3.6% (inactive) and 99.4% (active) | 8% (inactive) | 0% (inactive) | 28% (inactive) and 99.5% (active) | -1% (inactive) | -1% (inactive) | -21.9% (inactive) and 98.8% (active) | 0% (inactive) | -2% (inactive) | 39% (inactive) and 99.6% (active) | -3% (inactive) | -4% (inactive) | -3.25% (inactive) and 99% (active) | 0% (inactive) | -1% (inactive) | 18.6% (inactive) and 99.2% (active) |
| CCCCCCCCC(=O)[O][Hg][c]1ccccc1 | 99% (active) | 99% (active) | 99.5% (active) | 100% (active) | 100% (active) | 99.7% (active) | 100% (active) | 99% (active) | 99.7% (active) | 99% (active) | 99% (active) | 99.3% (active) | 99% (active) | 100% (active) | 99.1% (active) | 99% (active) | 100% (active) | 99.5% (active) |
| N#Cc1ccccc1C(Cl)(Cl)Cl | 3% (inactive) | -6% (inactive) | -5.55% (inactive) | 6% (inactive) | 12% (inactive) | -21.9% (inactive) | -8% (inactive) | 3% (inactive) | -7.1% (inactive) | 38% (inactive) | 18% (inactive) | 27.1% (inactive) | 26% (inactive) | 13% (inactive) | 16.4% (inactive) | 9% (inactive) | 28% (inactive) | -0.3% (inactive) |
| COC(=O)CC1(C(=O)O)CC2(Cl)C(Cl)=C(Cl)C1(Cl)C2(Cl)Cl (stereo not drawn) | 4% (inactive) | 30% (inactive) | 65.9% (inactive) | 10% (inactive) | 52% (inactive) | 47.4% (inactive) | 6% (inactive) | 49% (inactive) | 75% (active) | 17% (inactive) | 56% (inactive) | 83.5% (active) | 1% (inactive) | 41% (inactive) | 36.8% (inactive) | 7% (inactive) | 57% (inactive) | 61.4% (inactive) |
| CCOC(=S)S | 43% (inactive) | 99% (active) | 98.9% (active) | 17% (inactive) | 100% (active) | 99.6% (active) | 4% (inactive) | 99% (active) | 99.5% (active) | 12% (inactive) | 66% (inactive) | 95.8% (active) | 29% (inactive) | 99% (active) | 99.2% (active) | 31% (inactive) | 99% (active) | 99.2% (active) |
| COC(=O)C1=C(C)N2CCSC2(C)C(C(=O)OC)C1c1cccc(Cl)c1 (stereo not drawn) | -21% (inactive) | 85% (active) | 80.3% (active) | 4% (inactive) | 77% (active) | 79.5% (active) | 0% (inactive) | 84% (active) | 82.3% (active) | 17% (inactive) | 66% (inactive) | 69.1% (inactive) | 13% (inactive) | 89% (active) | 81.5% (active) | 6% (inactive) | 90% (active) | 73.2% (active) |
| c1cc2c(c(NC3=NCCN3)c1)CCCC2 | 12% (inactive) | 18% (inactive) | -12.2% (inactive) | 1% (inactive) | -17% (inactive) | -18.9% (inactive) | 1% (inactive) | 12% (inactive) | -7% (inactive) | -21% (inactive) | -4% (inactive) | 33.1% (inactive) | -26% (inactive) | -7% (inactive) | -9.9% (inactive) | 2% (inactive) | 13% (inactive) | 7.65% (inactive) |
| CNCC(O)c1cn(C)c2ccccc12 (stereo not drawn) | 4% (inactive) | 0% (inactive) | 45% (inactive) | 4% (inactive) | 3% (inactive) | 20.6% (inactive) | 3% (inactive) | 5% (inactive) | 25.1% (inactive) | 6% (inactive) | 2% (inactive) | 22.1% (inactive) | 4% (inactive) | 0% (inactive) | 48.9% (inactive) | 0% (inactive) | -2% (inactive) | 40.9% (inactive) |
| COc1cc(/C=C/c2ccc(OC)c(OC)c2)cc(OC)c1 | -6% (inactive) | 10% (inactive) | 26.1% (inactive) | -2% (inactive) | 26% (inactive) | 15.1% (inactive) | -3% (inactive) | 68% (inactive) | 79% (active) | -4% (inactive) | 16% (inactive) | 47.6% (inactive) | 1% (inactive) | 69% (inactive) | 66.9% (inactive) | -3% (inactive) | 12% (inactive) | 59.5% (inactive) |
| CC(C)NCC(O)c1ccccc1Cl (stereo not drawn) | 3% (inactive) | 2% (inactive) | 5.4% (inactive) | 2% (inactive) | -2% (inactive) | -11.3% (inactive) | 0% (inactive) | 3% (inactive) | -3.35% (inactive) | 0% (inactive) | -2% (inactive) | 32.9% (inactive) | -2% (inactive) | -4% (inactive) | -6.2% (inactive) | 8% (inactive) | 3% (inactive) | 14.1% (inactive) |
| Cn1cc(/C=C/[N+](=O)[O-])c2ccccc21 | 7% (inactive) | 95% (active) | 97.1% (active) | -2% (inactive) | 96% (active) | 97.3% (active) | 2% (inactive) | 97% (active) | 98.4% (active) | 26% (inactive) | 98% (active) | 96.5% (active) | 22% (inactive) | 97% (active) | 97.7% (active) | 19% (inactive) | 97% (active) | 97.3% (active) |
| N#C[S-].[Nd+3].c1ccc(-c2ccccn2)nc1.c1ccc(-c2ccccn2)nc1.c1ccc(-c2ccccn2)nc1 | 62% (inactive) | 99% (active) | 91.2% (active) | 40% (inactive) | 99% (active) | 94.1% (active) | 44% (inactive) | 99% (active) | 93.5% (active) | 33% (inactive) | 96% (active) | 92.5% (active) | 62% (inactive) | 100% (active) | 93% (active) | 51% (inactive) | 99% (active) | 92% (active) |
| O=S(=O)(CCl)C(Cl)(Cl)Cl | 9% (inactive) and 5% (inactive) | 92% (active) and 61% (inactive) | 94.5% (active) and 63.5% (inactive) | 13% (inactive) and -32% (inactive) | 66% (inactive) and 49% (inactive) | 94.6% (active) and 62.2% (inactive) | 4% (inactive) and 3% (inactive) | 59% (inactive) and 67% (inactive) | 97% (active) and 51.5% (inactive) | -2% (inactive) and 1% (inactive) | 44% (inactive) and 36% (inactive) | 83.6% (active) and 43.4% (inactive) | 36% (inactive) and 1% (inactive) | 80% (active) and 56% (inactive) | 92.7% (active) and 67.8% (inactive) | 5% (inactive) and 4% (inactive) | 86% (active) and 73% (active) | 95.8% (active) and 69.7% (inactive) |
